KCNQ2 pot = enhances the rat KCNQ2 potassium channel. hit rate 0.54% among 310,000. CHO-K1 KCNQ2, FluxOR thallium flux fluorescence; stronger effect = higher value. B-score at 10 µM;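 active = fluorescence ratio B-score at least 3 SD of library B-scores, with initial fluorescence B-score within 3 of them, cut at about 5.3 in these data; same plate scores as AID 2156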;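 also: B-score of peak minus minimum over baseline fluorescence ratio after K+ and Tl+ stimulus; positive B-score means potentiation of KCNQ2 with more thallium influx and brighter signal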
KCNQ2 inh = blocks the rat KCNQ2 potassium channel | B-score at 10 µM | hit rate 1.1% among 310,000 | CHO-K1 KCNQ2, FluxOR thallium flux, 20 min; stronger effect = lower value | AID 2156;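 active = fluorescence ratio B-score at most minus 3 library SDs, with starting brightness B-score within 2 library SDs, cut at about -5.5 in these data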
Kir21 conf inh = confirmation of mouse Kir2.1 potassium channel inhibitors; AID 2032; hit rate 41% among 2,300; shares compounds with KCNQ2 pot; Tl flux remaining, % of negative control (stronger effect = lower value), % at 10 µM; Kir2.1-expressing cells, FluxOR thallium flux fluorescence; stronger effect = lower value;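 active = Primary-screen hit whose thallium flux fell at least 3 control SD below untreated wells in both duplicates, with normal baseline fluorescence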;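 also: 0% = blank wells without stimulus and 100% = stimulated no-compound controls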
HEK293 Tl flux = alters thallium flux in parental HEK293 cells, Kir2.1 counter-screen | hit rate 19% among 2,300 | shares compounds with KCNQ2 pot | FluxOR signal as % of negative control (100 = no effect), % at 10 µM | FluxOR thallium flux fluorescence; 0% = unstimulated blank wells;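 active = dye signal at least 3 control SD above or below untreated wells in both duplicates, raw fluorescence within 3, either direction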;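 also: percent is based on the flux ratio of peak minus minimum fluorescence over baseline F0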
CHO-K1 Tl ctr = counter-screen for KCNQ2 potentiators: effect in parental CHO-K1 cells; shares compounds with KCNQ2 pot; FluxOR thallium flux fluorescence; zero = vehicle mean+3SD, 100% = vehicle-minus-blank window; activity increase over 3SD of controls, % at 10 µM; hit rate 43% among 1,200;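 active = signal rise of at least 3 SD above the untreated control mean, in both duplicate wells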;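 also: counter screen of KCNQ2 potentiator hits so any rise reflects channel-independent effects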
KCNQ1 pot spec = human KCNQ1 counter-target activity of KCNQ2 potentiators; CHO KCNQ1 stable, FluxOR thallium flux fluorescence; beyond 3SD, as % of vehicle-control signal; shares compounds with KCNQ2 pot; AID 2283; hit rate 28% among 1,200; activation over 3SD threshold, % at 10 µM;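 active = fluorescence ratio rise of at least 3 SD of vehicle wells above their mean, in both replicate wells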;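 also: 0% = vehicle mean plus 3 SD and 100% = vehicle minus unstimulated blank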
KCNQ2 pot confirm = confirmation of rat KCNQ2 potassium channel potentiators | shares compounds with KCNQ2 pot | CHO-KCNQ2 cells, FluxOR thallium flux fluorescence | potentiation, less the hit threshold, % at 10 µM | hit rate 68% among 1,200;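 active = fluorescence ratio rising 3 SD or more over the vehicle control mean in both replicates, plus primary screen hit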;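 also: peak minus minimum thallium fluorescence divided by baseline after K/Tl stimulus; 0% = vehicle mean plus 3 SD and 100% = vehicle minus unstimulated blank difference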
Kir2-1 sel = mouse Kir2.1 off-target activity of KCNQ2 potentiators; AID 2345; hit rate 2% among 1,200; shares compounds with KCNQ2 pot; HEK293 Kir2.1, FluxOR thallium flux fluorescence; activity over 3SD threshold, % at 10 µM;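 active = fluorescence ratio rise of at least 3 SD above the vehicle-control mean, seen in both replicates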;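 also: 0% = vehicle mean plus 3 SD and 100% = vehicle minus no-stimulus blank window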
KCNQ2 W236L pot = rat KCNQ2 W236L mutant potentiation by KCNQ2 potentiators. shares compounds with KCNQ2 pot. CHO KCNQ2-W236L, automated patch clamp current. current increase over 3SD of negative controls (%), stronger effect = higher value, % at 25 µM. hit rate 10% among 940;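 active = current increase at least 3 SD of the untreated controls above them in both duplicate recordings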
Target sequence (O88943 whole entry W236L, looked up): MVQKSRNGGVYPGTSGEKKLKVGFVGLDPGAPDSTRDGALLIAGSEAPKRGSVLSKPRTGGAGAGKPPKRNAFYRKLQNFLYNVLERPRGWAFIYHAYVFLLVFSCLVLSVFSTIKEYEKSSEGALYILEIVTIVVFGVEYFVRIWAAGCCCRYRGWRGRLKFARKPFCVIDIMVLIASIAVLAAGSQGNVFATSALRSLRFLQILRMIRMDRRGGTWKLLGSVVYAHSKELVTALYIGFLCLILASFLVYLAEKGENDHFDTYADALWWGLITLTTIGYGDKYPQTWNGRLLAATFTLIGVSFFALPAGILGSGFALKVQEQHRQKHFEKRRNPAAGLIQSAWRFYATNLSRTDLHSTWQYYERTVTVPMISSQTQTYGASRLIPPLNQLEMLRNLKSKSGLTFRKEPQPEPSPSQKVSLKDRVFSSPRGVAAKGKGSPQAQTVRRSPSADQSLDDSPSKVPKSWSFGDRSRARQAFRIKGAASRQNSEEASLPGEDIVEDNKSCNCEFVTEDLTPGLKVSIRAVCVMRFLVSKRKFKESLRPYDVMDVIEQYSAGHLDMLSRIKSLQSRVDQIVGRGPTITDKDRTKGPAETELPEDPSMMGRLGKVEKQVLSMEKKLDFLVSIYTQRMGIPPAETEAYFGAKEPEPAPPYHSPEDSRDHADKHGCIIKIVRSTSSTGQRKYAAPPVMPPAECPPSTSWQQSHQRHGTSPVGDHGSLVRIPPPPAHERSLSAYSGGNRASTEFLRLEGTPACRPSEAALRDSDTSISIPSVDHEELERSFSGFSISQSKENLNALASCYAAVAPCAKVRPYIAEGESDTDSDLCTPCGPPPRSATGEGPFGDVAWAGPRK
* = called active by the depositor; i = inactive; x = no result shown. In the library only some 1.6% were active in any assay of this set; here they are far more common.

SMILES | KCNQ2 pot | KCNQ2 inh | Kir21 conf inh | HEK293 Tl flux | others
COc1cccc(NC(=O)C(C)SCc2ccccc2)c1 (centres undefined) | 0.63 | i | x | x
Cn1cnc(S(=O)(=O)Nc2cc(-c3ccc(Cl)cc3)nn2C)c1 | 0.4 | i | x | x
COC(=O)c1ccc(NC(=O)CCN2C(=O)CSC2=O)cc1 | x | i | x | x
COc1ccccc1NC(=O)c1ccc2c(c1)nnn2C | 0.01 | i | x | x
CC(C)Cn1c(=O)[nH]c(=O)c2c(C(F)(F)F)cc(-c3ccccc3)nc21 | x | i | x | x
CCn1c2ccccc2c2cc(Nc3cc(C)nc4ncnn34)ccc21 | 0.69 | i | 67%* | i
CC(c1ccco1)N(C(=O)CSc1ccc(Br)cc1)c1ccccn1 (centres undefined) | x | i | 69%* | i
CN1CCN(c2nc(Nc3ccc(F)cc3)nc(Nc3ccc(F)cc3)n2)CC1 | x | i | x | x
CC(C)OCCCN(C)C1CCN(S(=O)(=O)c2ccc(-c3cc(C(F)(F)F)no3)s2)CC1 | x | i | x | x
Oc1c(Cl)cc(Cl)c2c1NCCC2 | 6.3* | i | i | i | CHO-K1 Tl ctr=4.8*;KCNQ1 pot spec=1.6*;KCNQ2 pot confirm=6.1*;Kir2-1 sel=-42;KCNQ2 W236L pot=i
Cc1c(OCC(=O)N[C@H](C(=O)O)c2ccccc2)ccc2c3c(c(=O)oc12)CCCC3 | 0.41 | i | x | x
CC(Oc1ccccc1)c1ccnn1S(=O)(=O)c1ccccc1 (centres undefined) | x | i | 52%* | i
CCCCCCCCCn1c2c(c(=N)c3c1CCC3)CCC2 | -6.1 | -6.1* | 10%* | i
CC(C)Nc1nc(Cl)nc(Nc2ccccc2)n1 | 0.13 | i | x | x
Cc1ccc(OCC(=O)Nc2ccccc2C(=O)N2CCCC2)cc1 | 0.75 | i | x | x
COc1ccc2c(C)cc(SCC#N)nc2c1 | x | i | x | x
COc1ccc(-c2cc(C(=O)Nc3cccc(Cl)c3)no2)cc1 | x | i | x | x
COc1cccc(C(=O)NNC(=O)C(=O)Nc2cccc3ccccc23)c1 | 13* | i | i | i | CHO-K1 Tl ctr=-10;KCNQ1 pot spec=8.8*;KCNQ2 pot confirm=-12;Kir2-1 sel=-27
CSCCC(NS(=O)(=O)c1ccccc1)C(=O)OCc1cc(=O)oc2cc(O)ccc12 (centres undefined) | 2.9 | i | x | x
Cc1cccc(NC(=O)C2CCN(C(=O)c3ccc(F)cc3)CC2)n1 | x | i | x | x
COCCCNC(=S)N1CCN(c2nc(-c3ccccc3)cs2)CC1 | 0.5 | i | x | x
Cc1ccnc(NC(=O)C23CC4CC(CC(C4)C2)C3)c1 | 9.7* | i | i | i | CHO-K1 Tl ctr=-8;KCNQ1 pot spec=-13;KCNQ2 pot confirm=33*;Kir2-1 sel=-18;KCNQ2 W236L pot=i
COc1ccccc1NC(=O)Nc1cc(C(C)C)ccc1C | 1.2 | i | x | x
N#Cc1c(N)n(-c2cccc(O)c2)c2nc3ccccc3nc12 | 0.17 | i | x | x
O=C(CSc1ccccc1)Nc1ccccc1N1CCOCC1 | x | i | i | i
SMILES | KCNQ2 pot | KCNQ2 inh | Kir21 conf inh | HEK293 Tl flux | others
Cc1ccc(Nc2cc(C)nn2-c2nc(C)cc(=O)[nH]2)cc1 | 17* | i | i | 269%* | CHO-K1 Tl ctr=60*;KCNQ1 pot spec=45*;KCNQ2 pot confirm=42*;Kir2-1 sel=-30;KCNQ2 W236L pot=i
CCOC(=O)CSC1=C(C#N)C(c2ccc(Cl)cc2)CC(=O)N1 (centres undefined) | 0.03 | i | 47%* | i
Cc1nc(=S)c2ccccc2[nH]1 | 1.1 | i | x | x
COc1ccc(Cl)cc1NC(=O)CCNC(=O)Cn1ccc2ccccc2c1=O | x | i | x | x
CN(C)/C=C(\C#N)C(=O)c1cccc(Oc2ccc(Br)cc2)c1 | x | i | x | x
Cc1ccc(-c2nc3ccccc3c(=O)n2O)cc1 | 3.6 | i | x | x
OCC1(CCc2ccccc2)CCN(Cc2cccn2-c2cccnc2)CC1 | x | i | x | x
Cc1oc2ccc(OCc3ccccc3Cl)cc2c1C(=O)O | 2.9 | i | x | x
Nc1ccc(C(=O)N/N=C/c2cccc(Oc3ccccc3)c2)cc1 | 1.8 | i | 56%* | i
O=C(NCc1cccnc1)c1cccc(S(=O)(=O)NCc2ccccc2)c1 | 0.78 | i | x | x
CON/C=N/C(=S)Nc1ncc(C(F)(F)F)cc1Cl | 12* | i | i | 218%* | CHO-K1 Tl ctr=-22;KCNQ1 pot spec=32*;KCNQ2 pot confirm=18*;Kir2-1 sel=-21;KCNQ2 W236L pot=i
COC(=O)CN1C(=O)Nc2ccc(Br)cc2C1c1ccccc1 (centres undefined) | 6.7* | i | i | i | CHO-K1 Tl ctr=-16;KCNQ1 pot spec=-10;KCNQ2 pot confirm=52*;Kir2-1 sel=-48;KCNQ2 W236L pot=i
Cc1cccc(NC(=O)CSc2nnc(-c3ccncc3)n2CC2CCCO2)c1 (centres undefined) | 1.4 | i | x | x
C/C=C/c1ccc(OCC(O)CNCC(c2ccc(OC)cc2)N(C)C)c(OC)c1 (centres undefined) | x | i | x | x
CCc1ccc2c(CN3CCN(S(=O)(=O)c4ccc5c(c4)OCCO5)CC3)cc(=O)oc2c1 | 0.46 | i | x | x
Cc1onc(-c2c(F)cccc2Cl)c1C(=O)OCC(=O)c1c[nH]c2ccccc12 | 6.4* | i | i | i | CHO-K1 Tl ctr=-5;KCNQ1 pot spec=-10;KCNQ2 pot confirm=-1;Kir2-1 sel=-21
NC(=O)CSc1nnc(-c2ccccn2)n1Cc1ccco1 | x | i | x | x
O=C(Oc1ccc(C(=S)N2CCOCC2)cc1)c1ccccc1F | 0.17 | i | 71%* | i
COC(C(=O)N1CCC(CCC(=O)Nc2ccccc2)CC1)c1ccccc1 (centres undefined) | x | i | x | x
CC1CCN(C(=O)CCC(=O)N2CC(C)Oc3ccccc32)CC1 (centres undefined) | x | i | x | x
CCOc1ccc(-c2nc(CN3CCCCC3CCn3cccn3)c(C)o2)cc1 (centres undefined) | x | i | x | x
COc1ccc(CN(CC2CCC(C(=O)O)CC2)C(=S)Nc2ccc(C)c(Cl)c2)cc1 (centres undefined) | x | i | x | x
CCOC(=O)CSc1nnc([C@H](Cc2ccccc2)NC(=O)OC(C)(C)C)o1 | x | i | x | x
CCc1cc(SC#N)cc(C)c1N | x | i | x | x
CCOC(=O)c1c(-c2cccs2)csc1NC(C)=O | x | i | x | x
CCOC1=NN(c2ncc(C(F)(F)F)cc2Cl)C(=O)/C1=C/N(C)C | 1 | i | x | x

Assay outcomes as filed in PubChem BioAssay.
